Shown are actives, neighbours in structure and some others; about 0.69% of the full set was active somewhere.
PINK1 expr mod – A Quantitative High throughput Screen to Identify Chemical Modulators of PINK1 Expression; PINK1 immunofluorescence, high-content cytometry, 24 h; Potency, µM (doses to about 76.6 µM), without a hit: top-dose activation (PINK1 increase), usual class: activators; 410,000 compounds, 0.2% hits; AID 624263, 2012; active means well fitted activation curve with a large enough effect; inconclusive means small, poorly fitted or top-dose-only effect; cell line not stated here; further: % of control where 0% means no effect; nearly all actives have a fitted effect of over 65% in size
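Compound titrations (5 concentrations, 24 h) on a stable cell line; DMSO and CCCP controls. Endpoint: fixed-cell PINK1 immunofluorescence with mitochondrial, cell and nuclear markers, scanned by microplate cytometer.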
Vif-A3F inh – qHTS for Inhibitors of Vif-A3F Interactions: qHTS; AID 602313, 2012; HeLa A3F-eYFP + Vif (tagged APOBEC3F with the HIV-1 protein that degrades it), YFP fluorescence increase; 390,000 compounds, 0.2% hits; Potency, µM (doses to about 46.1 µM), for inactives: at the top dose activity, negative = active; further: % of control where 0% means no effect; nearly all actives have a fitted effect of over 65% in size
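HeLa cells stably expressing Vif plus C-terminally eYFP-tagged A3F were seeded, incubated overnight at 37 deg C, dosed with compound, incubated overnight again at 37 deg C. Yellow fluorescence (Ex 488/Em 500-530) reported blocked Vif-mediated A3F-eYFP degradation.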
Glioma ERSR ind – qHTS for Inducers of the Endoplasmic Reticulum Stress Response (ERSR) in Human Glioma: qHTS; 420,000 compounds, 0.02% hits; U87-MG GRP78 promoter luciferase reporter, 16 h; Potency, µM, inactives show at the top dose activation, most hits filed as activators; AID 602332, 2012; further: series mostly up to about 76 µM; % of control where 0% means no effect; nearly all actives have a fitted effect of over 35% in size
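Stably transfected U87-MG glioma cells carrying a GRP78-based luciferase sensor; 16 h compound incubation. Luminescence end-point read 10 min after Bright-Glo addition at room temperature.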
Abeta rescue – qHTS for compounds that reverse cellular toxicity of Amyloid beta (A-beta) peptide in yeast: Primary Screen. yeast expressing A-beta42, growth rescue, OD600, 48 h; response scale: 0% DMSO, 100% iron-clioquinol control. Potency, µM (doses to about 46.1 µM), hits mostly activators. 410,000 compounds, 0.063% hits; further: nearly all actives have a fitted effect of over 55% in size
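Growth rescue measured by 600 nm absorbance after 48 h yeast culture at 30 C with compound. Values normalized between DMSO and an equimolar ferric chloride plus clioquinol control.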
Vif-APOBEC3G blk – qHTS for Inhibitors of Vif-A3G Interactions: qHTS; DNA dC->dU-editing enzyme APOBEC-3G (Homo sapiens), Q9HC16; HeLa A3G-eYFP + Vif (tagged APOBEC3G with the HIV-1 protein that degrades it), YFP fluorescence, overnight; Potency, µM (doses to about 46.1 µM), inactives show at the top dose activity, negative = active, usual class: inhibitors; 410,000 compounds, 0.076% hits; further: on the % scale 0 is the no-effect control and ±100 the full control effect; nearly all actives have a fitted effect of over 60% in size
Target sequence (Q9HC16 whole entry, looked up): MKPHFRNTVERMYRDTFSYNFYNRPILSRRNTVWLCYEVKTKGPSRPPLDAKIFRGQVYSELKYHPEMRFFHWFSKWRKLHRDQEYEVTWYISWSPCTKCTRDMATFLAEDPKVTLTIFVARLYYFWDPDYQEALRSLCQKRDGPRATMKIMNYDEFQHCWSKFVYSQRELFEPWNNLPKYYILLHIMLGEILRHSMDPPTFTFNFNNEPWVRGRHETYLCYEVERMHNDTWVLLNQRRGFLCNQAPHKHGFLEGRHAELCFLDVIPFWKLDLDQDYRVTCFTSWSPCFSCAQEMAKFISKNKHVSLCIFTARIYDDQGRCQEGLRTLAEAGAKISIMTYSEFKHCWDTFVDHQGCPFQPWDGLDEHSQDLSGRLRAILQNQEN
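Read-out is eYFP fluorescence (Ex 488/Em 500-530) from Vif-expressing HeLa A3G-eYFP cells; more signal means A3G escaped Vif-mediated degradation. Cells plated overnight, compound pinned in, incubated overnight at 37 deg C.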
FUS suppressor – qHTS for Suppressors of FUS Proteinopathy: Primary screen using FUS-linked yeast assay; S. cerevisiae FUS-expressing, growth rescue, OD600, 24 h; Potency, µM (top dose mostly 76.6 µM), most hits filed as activators; 390,000 compounds, 0.24% hits;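 further: plate controls were DMSO vehicle for no effect and reference control for full effect; nearly all actives have a fitted effect of over 55% in size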
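Compound concentration series was pinned onto galactose-induced FUS-expressing yeast seeded at OD 0.005. Plates sat 24hr at 30C; absorbance at 600 nm gave growth. DMSO served as background control.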
The depositor's hits bear a star; i = inactive; ? = inconclusive; . = no result given; [ ] = dose if it differs, or a comment. Unless noted, the call rests on the fitted dose curve; in most records, active means well fitted curve in the direction sought with a large enough effect; inconclusive means small, poorly fitted or top-dose-only effect, or another doubt; inactive means no such curve, though single readings can be large; an effect the other way counts as inactive or inconclusive. Potency means the concentration at half of the fitted maximal effect.

SMILES	PINK1 expr mod	Vif-A3F inh	Glioma ERSR ind	Abeta rescue	Vif-APOBEC3G blk	FUS suppressor
COc1ccc(OC)c(NC2c3ncccc3C(=O)N2Cc2ccco2)c1 (stereo not given)	-3%[38.3 µM]	-2%	-2%	i	-2%	35µM*
O=C(NCC1CCC2(CCN(Cc3cccc(-c4ccco4)c3)CC2)O1)c1ccccc1 (stereo not given)	0%	.	0%	.	.	.
CCC1(C)Cc2c(sc3nnn(CC(=O)Nc4cccc5ccccc45)c(=O)c23)CO1 (stereo not given)	?	-2%	-4%	i	-11%	?
COc1ccc(OC)c(NC(=O)CSC2=Nc3ccccc3C3=NC(CC(=O)NCc4ccco4)C(=O)N23)c1 (stereo not given)	0%	10%	-5%	i	-1%	i
CCN(CC)c1ccc2cc(-c3nc(-c4ccc(Cl)cc4Cl)cs3)c(=O)oc2c1	-1%	7.1µM*	-2%	i	-21%	i
O=C(Nc1ccccc1-c1nc2ccccc2[nH]1)c1ccc(N2C(=O)CCC2=O)cc1	?	11µM*	-5%	i	?	i
N#Cc1cc(C(=O)c2cc(Cl)ccc2O)cn(-c2ccccc2)c1=O	4%	0%	-2%	i	-1%	.
CN(C)C(=O)c1cccc(-c2cccc(-c3nc(C(=O)NCc4ccccc4)cc4c3[C@@H](CCO)N(S(=O)C(C)(C)C)C4)c2)c1 (stereo not given in full)	0%	.	10%	i	?	35µM*
CSc1nsc(/C=C/Nc2ccc(C)cc2)c1C#N	15%	?	2%	i	13µM*	i
CC(=O)c1ccc(-c2cnc3c(NC=O)cc(-c4ccccc4Oc4ccccc4)cn23)cc1	-1%	.	6%	i	?	25µM*
CC(C)NC(=O)[C@@H]1C[C@@H](Sc2nc3ccccc3[nH]2)CN1C1Cc2ccccc2C1	-1%	.	1%	.	.	.
CCOc1ccc(C2=NNC(c3cccnc3)=Nc3ccc(OC)cc32)cc1	2%	-13%	4%	i	-16%	i
CC(=O)c1ccc(-c2cc(F)cc3c2OC(CNC(=O)Cc2cn4ccsc4n2)C3)s1 (stereo not given)	0%	.	-4%	.	.	.
COC(=O)c1[nH]c2c(c1C(=O)OC)CCc1ccccc1-2	2%	8.9µM*	2%	i	-10%	i
Cc1ccc(NC(=O)C(C)OC(=O)c2ccc(NC(=O)CC#N)cc2)cc1S(=O)(=O)N1CCOCC1 (stereo not given)	3%	5%	-4%	i	0%	14µM*
O=C(Nc1ccc(Cl)cc1)Nc1ccc(N2CCCC2)c(S(=O)(=O)Nc2ccccc2Cl)c1	2.8µM*	-10%	-2%	i	-7%	i
Cc1cc(C)cc(NC(=S)NC(=O)C2CC2)c1	2%	13µM*	0%	i	0%	i
C=C1C[C@@H]2[C@H]3CCC4=CC(=O)C=C[C@]4(C)[C@@]3(F)[C@@H](O)C[C@]2(C)[C@]1(O)C(=O)COC(C)=O	.	.	-2%	.	.	.
Cc1ccccc1NC(=O)/C=C/c1ccc([N+](=O)[O-])s1	4%	10µM*	-14%	i	6.3µM*	i
Cc1n[nH]c(C)c1N1C(=O)c2cccc3c(N4CCCCCC4)ccc(c23)C1=O	1%	?	0%	i	?	?
CCc1nnc(NC(=O)C2Cc3ccccc3CN2S(=O)(=O)c2ccc(C)cc2)s1 (stereo not given)	-6%	-6%	5%	i	0%	14µM*
O=C(NC(=S)Nc1ccccc1N1CCCC1)c1cccc(F)c1	3%	?	2%	7.9µM*	0%	i
Cn1cc(/C=C/c2cc[n+](C)cc2)c2cc(Cl)ccc21	?	?	-5%	i	?	i
C/C(=N/NC(N)=S)c1cc2ccc(O)cc2oc1=O	-1%	3%	3%	11µM*	-3%	i
CCNC(=O)c1cc2c(c(-c3cccc(-c4cccc(C(=O)N(C)C)c4)c3)n1)[C@H](CCO)N(S(=O)C(C)(C)C)C2 (stereo not given in full)	1%	.	18%	i	0%	i
SMILES	PINK1 expr mod	Vif-A3F inh	Glioma ERSR ind	Abeta rescue	Vif-APOBEC3G blk	FUS suppressor
COc1ccc(N2CCN(C(=O)c3ccc4c(c3)CCN4S(=O)(=O)c3ccccc3)CC2)cc1	2%	8%	0%	i	4%	?
N#C/C(=C\c1ccc(N2CCCCC2)o1)C(N)=O	?	?	4%	i	?	i
N#CC1=C(N)N2C(=C(C#N)C1c1cccc(Br)c1)Nc1ccccc12 (stereo not given)	3.2µM*	?	1%	i	-6%	i
Cc1ccc2nc(SCC(=O)N3CCOc4ccc(CN5C[C@@H](C)O[C@@H](C)C5)cc4C3)[nH]c2c1	-1%	.	-2%	.	.	.
CCn1nc(C(=O)Nc2ccc(S(=O)(=O)Nc3nccs3)cc2)c2ccccc2c1=O	0%	3%	-4%	i	-10%	25µM*
COc1ccc(-c2ccc(C(=O)N(C)Cc3csc(C)n3)c(N3CCC(N4CCc5ccccc5C4)CC3)n2)cc1	0%	.	-4%	.	.	.
CCOc1ccc(S(=O)(=O)Nc2nc3ccccc3nc2Nc2ccc(OC)cc2)cc1	-5%	-18%	-1%	i	-11%	i
CNC(=O)[C@@H]1C[C@H](Sc2nc3ccccc3[nH]2)CN1Cc1cccc(C(F)(F)F)c1	0%	.	-3%	.	.	.
CCCCN1C(=O)C2Cc3c([nH]c4ccccc34)CN2C1=S (stereo not given)	5%	-528%	2%	i	8.9µM*	i
CCSc1nnc(NC(=O)C2Cc3ccccc3CN2S(=O)(=O)CC)s1 (stereo not given)	1%	?	1%	i	0%	3.5µM*
c1ccc2c(Nc3ccc4c(c3)OCCO4)c3c(nc2c1)CCC3	40µM*	2%	-5%	i	-19%	i
COc1ccc(OC)c(-c2cc(Cl)c3c(c2)CC(CNC(=O)/C=C/c2ccccn2)O3)c1 (stereo not given)	-1%	.	1%	.	.	.
CSc1ccccc1C(=O)NC1CCCN(c2ccc(C(F)(F)F)cn2)C1 (stereo not given)	0%	7%	4%	22µM*	3%	i

Bioassay records: PubChem BioAssay, National Center for Advancing Translational Sciences (NCATS)
